Tau fibril ThT – inhibitors of human tau fibril formation, thioflavin T binding. P10636. recombinant tau K18 P301L, heparin-induced fibrillization, ThT fluorescence. Potency, µM (highest dose often 57.4 µM), inactives show top-dose activity, negative = inhibition, actives largely listed as inhibitors. 270,000 compounds, 2.1% hits; further: nearly all actives have a fitted effect of over 55% in size
Target sequence (P10636 561-689 P618L limits assumed): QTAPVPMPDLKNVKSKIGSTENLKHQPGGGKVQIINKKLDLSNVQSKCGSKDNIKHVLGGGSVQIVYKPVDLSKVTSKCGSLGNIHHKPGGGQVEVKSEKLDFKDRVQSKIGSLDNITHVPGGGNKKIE
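Fibril formation assay: tau K18 P301L at 15 uM with trace Alexa 594 label, heparin inducer 20 uM, pH 7 sodium acetate buffer, 37 C for 6 hr; endpoint ThT signal.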
Tau fibril FP – blocks human tau fibril formation measured by polarization. P10636. K18 P301L tau heparin fibrillization, Alexa594 FP, 6 h. Potency, µM (series often up to 57.7 µM), without a hit: top-dose activity, negative = inhibition, usual class: inhibitors. 280,000 compounds, 0.39% hits. AID 1468; further: nearly all actives have a fitted effect of over 55% in size
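Heparin (20 uM) drove fibril formation of recombinant tau K18 P301L, 15 uM unlabeled with 0.24 uM Alexa 594 label, for 6 hr at 37 C in 100 mM sodium acetate pH 7. Fluorescence polarization (555/632 nm) read 1 hr after 30 uM ThT.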
RORgamma inh – blocks mouse ROR gamma transcriptional activity | Drosophila S2 Gal4-RORgamma UAS-luciferase reporter, 20 h | P51450 | Potency, µM (doses to about 53.6 µM), for inactives: top-dose activity change, negative = inhibition, most hits filed as inhibitors | 310,000 compounds, 5.4% hits; further: nearly all actives have a fitted effect of over 60% in size
Target sequence (P51450 whole entry, looked up, the tested form may be a part): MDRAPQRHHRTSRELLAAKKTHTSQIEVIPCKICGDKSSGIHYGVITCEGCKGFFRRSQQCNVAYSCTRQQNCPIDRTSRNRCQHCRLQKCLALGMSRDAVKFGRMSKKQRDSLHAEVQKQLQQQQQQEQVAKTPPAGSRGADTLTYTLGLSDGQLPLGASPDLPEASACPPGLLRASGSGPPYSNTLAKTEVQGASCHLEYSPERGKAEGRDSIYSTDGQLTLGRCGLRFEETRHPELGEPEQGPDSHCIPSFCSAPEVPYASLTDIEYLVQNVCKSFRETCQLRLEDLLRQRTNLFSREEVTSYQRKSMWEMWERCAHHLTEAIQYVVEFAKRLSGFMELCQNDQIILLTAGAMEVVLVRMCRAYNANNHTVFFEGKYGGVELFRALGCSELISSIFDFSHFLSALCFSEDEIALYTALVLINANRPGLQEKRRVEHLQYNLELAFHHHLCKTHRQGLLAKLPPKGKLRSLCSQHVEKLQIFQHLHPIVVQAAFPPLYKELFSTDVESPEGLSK
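In this cell-based reporter format, copper sulfate (700 uM final) drives Gal4–ROR gamma fusion expression from a metallothionein promoter in Drosophila Schneider cells; compounds preincubated 1 hr, reporter read after 20 hr at ambient temperature.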
Tau fluor counter – counter-screen for tau fibril formation inhibitors; tau K18 P301L (four-repeat tau fragment) Alexa594 fluorescence, heparin fibrillization; Potency, µM (top dose mostly 57.7 µM), for the others: top-dose activity change, negative = decrease; 280,000 compounds, 0.93% hits; further: nearly all actives have a fitted effect of over 55% in size
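Human K18 P301L tau (15 uM unlabeled plus 0.24 uM Alexa 594-labeled, final) in 100 mM sodium acetate pH 7 was mixed with compound and 20 uM heparin and incubated 6 hr at 37 C.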
VP16 counter – inhibits Gal4-VP16 luciferase reporter, ROR gamma counter-screen; Drosophila S2 Gal4-VP16 UAS-luciferase, luminescence, 20 h; Potency, µM (top dose mostly 53.6 µM), inactives show at the highest dose activity, negative = inhibition, actives largely listed as inhibitors; 310,000 compounds, 3.5% hits; AID 2546;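 further: Gal4-VP16 expression switched on by copper sulfate through the metallothionein promoter; nearly all actives have a fitted effect of over 50% in size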
* = called active by the depositor; ? = inconclusive; · = no result shown; [ ] = another dose, or the depositor's remark. The list is not random: actives were taken first. Their share in the collection is about 7.3%. The call rests on the fitted dose curve; in most records, active means well fitted curve in the direction sought with a large enough effect; inconclusive means small, poorly fitted or top-dose-only effect, or another doubt; inactive means no such curve, though single readings can be large; an effect the other way counts as inactive or inconclusive. On the % scale 0 is the no-effect control and ±100 the full control effect; potency means the concentration at half of the fitted maximal effect.

SMILES	Tau fibril ThT	Tau fibril FP	RORgamma inh	Tau fluor counter	VP16 counter
COc1ccc(N2C(=O)CC(N(CCc3ccc(S(N)(=O)=O)cc3)C(=S)Nc3ccccc3)C2=O)cc1 (centres undefined)	·	-18%	22%	?	3%
FC(F)(F)c1cccc(NC(=S)NNC(=S)Nc2ccc(Cl)cc2)c1	·	?	16%	8.9µM*[quencher]	-18%
CCCOc1ccc(CNC(=O)C2CCCN(c3nc4c(C)cc(C)cc4s3)C2)cc1 (centres undefined)	-13%	1%	·	-17%	·
O=C1C(Cl)=C(Nc2cccc(O)c2)C(=O)N1Cc1ccccc1	14µM*	-6%	?	?	-8%
N#C/C(=C1/C(=O)Nc2ccc(Br)cc21)c1ccccn1	28µM*	?	-48%	-21%	0%
O=C(O)CCCN1C(=O)/C(=C/c2cn(-c3ccccc3)nc2-c2cccs2)SC1=S	16µM*	?	-24%	-4%	?
CN(CCNC(=O)c1cc2c(=O)n(C)c3ccccc3c2n1C)Cc1ccccc1	-17%	10%	11µM*	-10%	?
COc1cc2[nH]c(=S)nc(NCCc3ccc(C)cc3)c2cc1OC	?	?	0.89µM*	-16%	6.3µM*
Fc1cccc(/C=N/NC(=S)Nc2ccccc2Cl)c1	-4%	-3%	0.71µM*	-8%	1µM*
Nc1ccc2c(c1)N1CCN=C1S2	-14%	-1%	6%	3%	-4%
CCOc1ccc2nc(NC(=O)c3ccoc3C)sc2c1	-13%	9%	?	-22%	11µM*
Cc1cccc(-n2nc(C(=O)c3ccco3)cc(-c3nc4ccccc4[nH]3)c2=N)c1	?	11%	2.5µM*	-23%	5µM*
CCC1CCCCN1CCCNC(=O)Cn1ncn2nc(-c3ccc(OC)cc3)cc2c1=O (centres undefined)	·	·	-3%	·	0%
O=C(Nc1nnc(-c2ccccc2Cl)o1)c1ccco1	17%	3%	2.8µM*	3%	5µM*
CCOCCCNC(=O)c1c[nH]c2ccc(S(=O)(=O)Nc3cccc(OC)c3)cc2c1=O	0%	1%	-1%	3%	-8%
O=C(N/N=C1\CC2CC=CC12)c1ccccc1Cl (centres undefined)	-3%	-1%	-99%	3%	11%
CCC(=O)c1ccc(N2CCN(C(=O)Cc3ccccc3)CC2)c(F)c1	?	-2%	?	-17%	?
COC(=O)c1ccc(C(=O)OC)c(NC(=S)N2CC(C)CC(C)C2)c1 (centres undefined)	-14%	-4%	11µM*	-24%	14%
N#Cc1ccsc1NC(=O)COC(=O)CCCSc1nc2ccccc2s1	?	8%	?	?	5µM*
NCCC[C@@H](CC(=O)N[C@@H]1CCCC[C@H]1C(=O)N[C@H](CC(=O)N[C@@H](CCC(=O)O)CC(=O)O)Cc1c[nH]c2ccccc12)NC(=O)C[C@H](CO)NC(=O)[C@@H]1CCCC[C@H]1N	-11%	0%	2%	-9%	-1%
Cc1ccc(Cl)cc1NC(=S)NCc1cccn1C	-7%	8%	7.1µM*	-13%	7.9µM*
CCCC(=O)Nc1nc2ccc(NC(=O)c3ccccc3F)cc2s1	-11%	?	13%	-23%	-4%
O=C1C(Cl)=C(N2CCCCCC2)C(=O)N1c1ccc(Br)cc1	·	·	?	·	-11%
C(=N\Nc1ccccn1)/c1ccc(N2CCOCC2)cc1	?	?	?	-4%	-30%
CC(C)(C)C1CCC(=NNc2ncc(C(F)(F)F)cc2Cl)CC1 (centres undefined)	-8%	3%	28µM*	-5%	11µM*
SMILES	Tau fibril ThT	Tau fibril FP	RORgamma inh	Tau fluor counter	VP16 counter
COc1cccc(N2CCN(S(=O)(=O)c3cn(C)c(C)n3)CC2)c1	11%	-10%	·	5%	·
COc1ccc(NCc2cc3cc4c(cc3n(CC(=O)Nc3ccc(F)cc3)c2=O)OCCO4)cc1	-7%	?	·	11µM*[quencher]	·
Cc1cc(C(=O)N/N=C/c2cccc(Cl)c2Cl)no1	?	-6%	40%	-15%	10%
C=CCNC(=S)NNC(=O)c1ccccc1OCC	3%	-3%	-25%	-3%	-7%
COc1cccc(NC(=O)n2ncc3c(C)cccc32)c1	·	·	1.6µM*	·	2.8µM*
COc1ccccc1CNc1nc(=S)[nH]c2cc(OC)c(OC)cc12	·	·	-64%	·	?
O=c1cc(-c2ccc(F)cc2)nc(SCc2nc(-c3cccc(Cl)c3)no2)[nH]1	13%	-17%	·	4%	·
O=C(Cc1cc(=O)[nH][nH]1)N/N=C/C(Cl)=C/c1ccccc1	2.8µM*	?	31%	?	-4%
Cc1ccc(C(=O)C(C(=O)/C=C/c2ccccc2)=C2SCCCS2)cc1	?	14%	3.5µM*	-8%	14µM*
COc1cccc(-c2nn(Cc3ccccc3)cc2CO)c1	·	·	9%	·	16%
Cn1cc(C2=C(c3cn(CCCSC(=N)N)c4ccccc34)C(=O)NC2=O)c2ccccc21	3.2µM*	?	?	13µM*[quencher]	?
c1ccc(OCc2nnc(-c3ccccc3)o2)cc1	1%	1%	5%	-1%	5%
O=S(=O)(Nc1cccc2cccnc12)c1ccccc1	·	·	2µM*	·	3.5µM*
CCOC(=O)C1=C(C)N(c2ccc(C)c(C)c2)C(=O)/C1=C\c1ccco1	28µM*	?	40%	-26%	2%
CC(=O)Nc1ccc(NC(=S)NC(=O)c2ccc(C(C)(C)C)cc2)cc1	·	·	?	·	-5%
CC(C)n1c(-c2ccccc2F)n[nH]c1=S	-3%	1%	3.2µM*	-2%	11µM*
COc1ccc(NC(=O)CSc2nnc(NC(=O)C3CC3)s2)cc1OC	·	·	-1%	·	0%
O=C(CSc1n[nH]c(-c2ccccn2)n1)Nc1ccc(Cl)cc1	·	·	2.5µM*	·	0.1µM*
Nc1nc(-c2ccco2)c(-c2ccco2)s1	?	-10%	-15%	?	-13%
CCc1nc2ccccc2n1CCc1ccccc1	-8%	0%	8.9µM*	-7%	2%
O=C(Nc1nccs1)c1cccc(N2C(=O)c3cccc4c([N+](=O)[O-])ccc(c34)C2=O)c1	?	5%	7.1µM*	?	7.1µM*
Cc1cccc(NC(=S)NC(=O)/C=C/c2ccco2)c1	?	-8%	4.5µM*	-28%	?
CC(Nc1ncnc2ccccc12)c1ccccc1 (centres undefined)	·	·	?	·	2.8µM*
CCN1CCN(c2ncnc3c2cnn3-c2ccc(C)cc2)CC1	-7%	-2%	·	-5%	·
COc1ccc(S(=O)(=O)N2Cc3ccccc3CC2C(=O)Nc2cc(Cl)ccc2Cl)cc1 (centres undefined)	9%	?	·	-26%	·
COc1ccc(OC)c(NC(=S)Nc2ccccc2)c1	·	·	?	·	20µM*

Bioassay records (PubChem)
